Out of some 310,000 compounds screened, about 14,000 (4.5%) showed an effect of 50% or more. Effects have a minus sign here. This excerpt belongs to a sample that is enriched for strong results.
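Note: peak tail current of the secondary pulse compared with the same well before compound.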

Chain of human ether-à-go-go-related gene (hERG) potassium channel (Q12809 whole entry, looked up): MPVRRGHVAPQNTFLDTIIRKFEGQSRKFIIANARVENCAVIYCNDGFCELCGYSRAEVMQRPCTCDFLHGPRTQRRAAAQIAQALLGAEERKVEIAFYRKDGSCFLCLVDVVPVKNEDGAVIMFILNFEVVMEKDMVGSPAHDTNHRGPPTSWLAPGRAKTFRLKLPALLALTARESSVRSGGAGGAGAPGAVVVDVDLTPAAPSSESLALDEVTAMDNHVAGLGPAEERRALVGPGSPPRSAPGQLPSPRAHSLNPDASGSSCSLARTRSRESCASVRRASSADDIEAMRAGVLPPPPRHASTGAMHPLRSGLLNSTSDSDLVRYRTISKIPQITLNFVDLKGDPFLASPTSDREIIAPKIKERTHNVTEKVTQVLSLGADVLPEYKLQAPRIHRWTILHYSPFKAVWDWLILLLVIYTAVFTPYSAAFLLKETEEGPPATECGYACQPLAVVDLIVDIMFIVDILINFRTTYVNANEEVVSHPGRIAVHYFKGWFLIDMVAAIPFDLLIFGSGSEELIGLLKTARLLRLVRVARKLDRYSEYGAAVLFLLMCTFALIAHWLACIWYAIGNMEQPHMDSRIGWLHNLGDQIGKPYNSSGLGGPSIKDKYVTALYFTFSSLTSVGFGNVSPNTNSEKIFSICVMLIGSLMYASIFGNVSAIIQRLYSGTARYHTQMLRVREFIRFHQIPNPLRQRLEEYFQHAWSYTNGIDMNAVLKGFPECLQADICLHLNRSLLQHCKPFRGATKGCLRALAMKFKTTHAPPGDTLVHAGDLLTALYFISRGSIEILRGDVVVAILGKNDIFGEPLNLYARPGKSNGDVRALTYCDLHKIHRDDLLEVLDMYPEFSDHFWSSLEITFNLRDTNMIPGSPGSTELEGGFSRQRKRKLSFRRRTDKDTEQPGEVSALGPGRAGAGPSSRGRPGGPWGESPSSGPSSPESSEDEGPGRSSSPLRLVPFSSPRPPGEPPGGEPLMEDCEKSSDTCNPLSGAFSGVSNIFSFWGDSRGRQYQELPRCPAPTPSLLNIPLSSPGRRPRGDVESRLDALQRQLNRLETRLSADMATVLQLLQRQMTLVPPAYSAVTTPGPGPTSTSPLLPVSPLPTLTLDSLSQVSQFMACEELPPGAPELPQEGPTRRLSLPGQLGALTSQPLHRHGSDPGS

The assay concerns the target human ether-à-go-go-related gene (hERG) potassium channel (human, UniProt Q12809). Put plainly: primary screen, population patch clamp on CHO cells stably expressing hERG; higher = less effect of the substance.
Turning to `CC1(c2ccccc2Cl)NC(=O)N(CC(=O)Nc2ccc(N3CCCCC3)cc2)C1=O` (stereo not shown), the “hERG current change (%, negative = inhibition) at 10uM” value is recorded as -21.9%.

Take `N#C/C(C(=O)N1CCOCC1)=C1\Nc2ccccc2S1`: the “hERG current change (%, negative = inhibition) at 10uM” value is 2.1%.

For the molecule `O=c1c2cc(NC(=S)N3CCCCCC3)ccc2nc2n1CCCCC2`, the “hERG current change (%, negative = inhibition) at 10uM” value was -43.9%.

As for `CCOC(=O)c1sc2ncnc(N3CCN(C)CC3)c2c1C`, the “hERG current change (%, negative = inhibition) at 10uM” value amounted to -24.3%.

As for `Fc1ccc(NC(=S)N2CCCC2)cc1`, the “hERG current change (%, negative = inhibition) at 10uM” value is -1.37%.

`CCOC(=O)c1[nH]ncc1CN1CCCC(C(=O)c2cc(Cl)ccc2OC)C1` (stereo not shown): the “hERG current change (%, negative = inhibition) at 10uM” value was -71.1%.

Regarding `O=C(CSc1nnc(-c2ccccc2Br)o1)Nc1cccc2ccccc12`, the “hERG current change (%, negative = inhibition) at 10uM” value is listed as 5.79%.

As for `CC1(C)CC(=O)C=C(Nc2ccccc2O)C1`, the “hERG current change (%, negative = inhibition) at 10uM” value is on record as 15.7%.

As to `O=C(CSc1ccc([N+](=O)[O-])cc1)Nc1cccc(S(=O)(=O)Nc2ccccc2F)c1`, the “hERG current change (%, negative = inhibition) at 10uM” value is on record as -74.4%.

Regarding `COc1ccc(C(CCNCc2ccccc2F)c2ccc(F)cc2)cc1` (stereo not shown), the “hERG current change (%, negative = inhibition) at 10uM” value was -75.5%.

In the case of `COc1cc(/C=C/C(=O)O)cc(S(=O)(=O)Nc2ccc3cn[nH]c3c2)c1OC`, the “hERG current change (%, negative = inhibition) at 10uM” value is 9.74%.

Take `OCCC1CN(Cc2nc3c(s2)CCCC3)CCN1Cc1ccsc1` (stereo not shown): the “hERG current change (%, negative = inhibition) at 10uM” value is on record as -14.6%.

As to `COc1ccccc1OCc1cc(C(=O)N2CCCC(OCc3cccnc3)C2)no1` (stereo not shown), the “hERG current change (%, negative = inhibition) at 10uM” value is reported as -22%.

Regarding `Cc1ccc(S(=O)(=O)N(C)c2ccc(C(=O)O)cc2)cc1`, the “hERG current change (%, negative = inhibition) at 10uM” value was -17.1%.

On to `COc1ccc(C(=O)/C=C/N(C)C)cc1OC`, for which the “hERG current change (%, negative = inhibition) at 10uM” value was 7.92%.

As for `Cc1cccc2sc(N(CCCN(C)C)C(=O)c3cc4ccccc4oc3=O)nc12.Cl`, the “hERG current change (%, negative = inhibition) at 10uM” value was -54.6%.

In the case of `CC(=O)c1cccc(CN2CCCC(N3CCN(c4ccccc4F)CC3)C2)c1` (stereo not shown), the “hERG current change (%, negative = inhibition) at 10uM” value was -35.3%.

On to `COc1ccc(NC(=O)c2ccc(Br)c(S(=O)(=O)N3CCOCC3)c2)cc1`, for which the “hERG current change (%, negative = inhibition) at 10uM” value is reported as 1.53%.

Consider `CC(OC(=O)c1cccc(-n2cnnn2)c1)C(=O)Nc1cccc(Cl)c1` (stereo not shown), for which the “hERG current change (%, negative = inhibition) at 10uM” value is recorded as -2.88%.

Turning to `CN(C)S(=O)(=O)c1cccc(C(=O)Nc2ccc(S(=O)(=O)N3CCCC3)cc2)c1`, the “hERG current change (%, negative = inhibition) at 10uM” value was 25.5%.

Turning to `Br.COc1ccc(OCC(=O)NN2Cc3ccccc3C2=N)cc1`, the “hERG current change (%, negative = inhibition) at 10uM” value is recorded as -18.1%.

As to `COc1cccc(-c2nc(NCC3CCCO3)c3ccccc3n2)c1O` (stereo not shown), the “hERG current change (%, negative = inhibition) at 10uM” value is reported as -21.2%.

Regarding `CN(c1ccc(C(=O)NC2CCCC2)cc1)S(=O)(=O)c1ccc(Cl)cc1`, the “hERG current change (%, negative = inhibition) at 10uM” value is given as 16.2%.

Consider `COc1cccc(C(c2c(NC(=O)c3ccccc3)sc(C)c2C)N2CCN(C)CC2)c1` (stereo not shown), for which the “hERG current change (%, negative = inhibition) at 10uM” value is recorded as -17.6%.

For `CCCCN(CCCC)CCNC(=O)c1cn(C)c2ccc(S(=O)(=O)N3CCCC3)cc2c1=O`, the “hERG current change (%, negative = inhibition) at 10uM” value is recorded as -57.9%.

Regarding `O=C(Cn1ncc2c(=O)oc3ccccc3c21)NCCc1ccsc1`, the “hERG current change (%, negative = inhibition) at 10uM” value was -54.2%.

With `Cc1ccc(OCC(O)CN2CCN(Cc3ccc4c(c3)OCO4)CC2)cc1C.Cl` (stereo not shown), the “hERG current change (%, negative = inhibition) at 10uM” value was -61.1%.

Regarding `CN1/C(=C\C(=O)c2cccc([N+](=O)[O-])c2)Sc2ccccc21`, the “hERG current change (%, negative = inhibition) at 10uM” value is given as 10.8%.

For the molecule `CCCOP(=O)(c1ccc(N(C)C)cc1)C(O)c1ccc(Cl)cc1` (stereo not shown), the “hERG current change (%, negative = inhibition) at 10uM” value is 9.5%.

For the molecule `COc1ccc(NC(=O)CSc2ccc3nnc(-c4ccccn4)n3n2)cc1`, the “hERG current change (%, negative = inhibition) at 10uM” value was -20.9%.

`COc1ccccc1-c1cc(-c2ccc(O)cc2)nc(N)c1C#N`: the “hERG current change (%, negative = inhibition) at 10uM” value is listed as 13.9%.

Regarding `CCN(CC)CCNC(=S)Nc1ccc2nc3n(c(=O)c2c1)CCCCC3`, the “hERG current change (%, negative = inhibition) at 10uM” value was 0.152%.

Regarding `CCN1CCN(c2ccc(S(=O)(=O)N3CCCCC3)cc2NC(=O)c2ccc([N+](=O)[O-])o2)CC1`, the “hERG current change (%, negative = inhibition) at 10uM” value is reported as -75.9%.

In the case of `CCOC(=O)c1ccc(NC(=S)N(CCN2CCCCCC2)Cc2ccco2)cc1`, the “hERG current change (%, negative = inhibition) at 10uM” value is reported as -78.3%.

Take `O=C(Cn1nc(Cc2cccnc2)c2ccccc2c1=O)N1CCN(c2ccccn2)CC1`: the “hERG current change (%, negative = inhibition) at 10uM” value is -23.1%.

Take `CC(=O)c1ccc(N2CCN(S(=O)(=O)c3ccc(-c4cc(C)no4)s3)CC2)cc1`: the “hERG current change (%, negative = inhibition) at 10uM” value is -1.08%.

For the molecule `CCC(C)(C)NC(=O)CN(C(=O)CCC(=O)Nc1ccccn1)c1ccc(F)c(Cl)c1`, the “hERG current change (%, negative = inhibition) at 10uM” value is reported as -1.31%.

As for `c1ccc(-c2nc(CSc3n[nH]c(-c4cccs4)n3)cs2)cc1`, the “hERG current change (%, negative = inhibition) at 10uM” value was -15.1%.

Regarding `Cc1[nH]c2ccccc2c1/C=N/NC(=O)c1ccc(N)cc1`, the “hERG current change (%, negative = inhibition) at 10uM” value is 11.2%.

Take `CCOC(=O)C1CCN(c2cc(C)nc3cc(-c4cccc(F)c4)nn23)CC1`: the “hERG current change (%, negative = inhibition) at 10uM” value was -5.74%.

Turning to `CN(C)CC/C=C1/c2ccccc2Sc2c(O)cc(Cl)cc21`, the “hERG current change (%, negative = inhibition) at 10uM” value was -47.5%.

As to `O=C(CCn1c(=O)[nH]c2ccsc2c1=O)N1CCN(c2ccc([N+](=O)[O-])cc2)CC1`, the “hERG current change (%, negative = inhibition) at 10uM” value is -35.2%.

Turning to `Cc1oc(-c2ccc(Cl)cc2)nc1CN1CCC(C(=O)NCCCN2CCCC(C)C2)CC1` (stereo not shown), the “hERG current change (%, negative = inhibition) at 10uM” value was -16.5%.

Source of the values: PMC4336329 (PLoS ONE, 2015).
